According to PubChem BioAssay AID1159580 (chemical genetic matrix, 2015):
Several values for one entry are separate records, joined by “and”; a condition that tells them apart may be missing. Equal entries are not always repeated. Hit rate of the full screen: of about 5,500 compounds, about 2,000 (36%) were called active. Another 18% or so got no clear call; they are omitted. Cut-off read from the data, not from the text of the source: active = normalized growth mostly below about 0.91 (no sharp cut-off); inconclusive = no clear call, values can overlap the other calls; inactive = mostly above about 0.92. This is one part of the list.

Assay: chemical genetic growth profiling, strain panel (AID 1159580);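 note: tested at 20 µM; growth read once vehicle control cultures reached saturation at 30 °C; 1 = growth at the plate median or of vehicle wells; lower values mean less growth of the strain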
Conditions: growth OD

Measured: normalized growth

C[N+](C)(C)CCCCCC[N+](C)(C)C
inactive: S. cerevisiae deletion strains, locus YAL013W, strain DEP1, stronger effect = lower value 1.01 | S. cerevisiae deletion strains, locus YAL040C, strain CLN3, stronger effect = lower value 0.978 and 0.988 | S. cerevisiae deletion strains, locus YBR021W, strain FUR4, stronger effect = lower value 0.997 | S. cerevisiae deletion strains, locus YBR229C, strain ROT2, stronger effect = lower value 0.995 | S. cerevisiae deletion strains, locus YCL029C, strain bik1, stronger effect = lower value 0.988 | S. cerevisiae deletion strains, locus YCL061C, strain MRC1 (second series), stronger effect = lower value 1.01 and 1 | S. cerevisiae deletion strains, locus YDL035C, strain GPR1, stronger effect = lower value 1 | S. cerevisiae deletion strains, locus YDL074C, strain BRE1, stronger effect = lower value 1.07 | S. cerevisiae deletion strains, locus YDL101C, strain DUN1, stronger effect = lower value 0.993 | S. cerevisiae deletion strains, locus YDL134C, strain PPH21, stronger effect = lower value 0.98 | S. cerevisiae deletion strains, locus YDL185W, strain tfp1, stronger effect = lower value 0.984 | S. cerevisiae deletion strains, locus YDL192W, strain arf1, stronger effect = lower value 0.98 | S. cerevisiae deletion strains, locus YDR101C, strain arx1, stronger effect = lower value 1.03 | S. cerevisiae deletion strains, locus YDR150W, strain NUM1, stronger effect = lower value 1 and 0.998 | S. cerevisiae deletion strains, locus YDR162C, strain NBP2, stronger effect = lower value 0.985 | S. cerevisiae deletion strains, locus YDR318W, strain mcm21, stronger effect = lower value 0.984 | S. cerevisiae deletion strains, locus YDR363W, strain ESC2, stronger effect = lower value 1.01 and 0.998 | S. cerevisiae deletion strains, locus YDR388W, stronger effect = lower value 0.982 | S. cerevisiae deletion strains, locus YDR502C, strain sam2, stronger effect = lower value 0.985 | S. cerevisiae deletion strains, locus YEL061C, strain CIN8, stronger effect = lower value 0.993 | S. cerevisiae deletion strains, locus YER002W, strain NOP16, stronger effect = lower value 1.03 and 1 | S. cerevisiae deletion strains, locus YER110C, stronger effect = lower value 0.979 | S. cerevisiae deletion strains, locus YER155C, strain BEM2, stronger effect = lower value 0.998 | S. cerevisiae deletion strains, locus YER167W, strain BCK2, stronger effect = lower value 0.994 | S. cerevisiae deletion strains, locus YGL078C, strain dbp3, stronger effect = lower value 0.981 | S. cerevisiae deletion strains, locus YGL086W, strain mad1, stronger effect = lower value 1.02 | S. cerevisiae deletion strains, locus YGL248W, strain PDE1, stronger effect = lower value 1 | S. cerevisiae deletion strains, locus YGR078C, strain PAC10, stronger effect = lower value 1.03 and 0.99 | S. cerevisiae deletion strains, locus YGR135W, strain pre9, stronger effect = lower value 0.95 | S. cerevisiae deletion strains, locus YGR229C, strain SMI1, stronger effect = lower value 0.99 | S. cerevisiae deletion strains, locus YGR252W, strain gcn5, stronger effect = lower value 0.948 | S. cerevisiae deletion strains, locus YHR030C, strain SLT2, stronger effect = lower value 0.987 and 1.05 | S. cerevisiae deletion strains, locus YHR079C, strain IRE1 (second series), stronger effect = lower value 0.993 | S. cerevisiae deletion strains, locus YHR079C, strain IRE1, stronger effect = lower value 1.04 | S. cerevisiae deletion strains, locus YHR094C, strain hxt1, stronger effect = lower value 0.987 | S. cerevisiae deletion strains, locus YHR129C, strain ARP1, stronger effect = lower value 0.988 | S. cerevisiae deletion strains, locus YHR200W, strain rpn10, stronger effect = lower value 0.989 | S. cerevisiae deletion strains, locus YIL066C, strain RNR3, stronger effect = lower value 0.994 | S. cerevisiae deletion strains, locus YIL073C, strain SPO22, stronger effect = lower value 0.953 | S. cerevisiae deletion strains, locus YIL125W, strain kgd1, stronger effect = lower value 1 | S. cerevisiae deletion strains, locus YIR030C, strain dcg1, stronger effect = lower value 0.985 | S. cerevisiae deletion strains, locus YJL095W, strain BCK1, stronger effect = lower value 1 and 1.05 | S. cerevisiae deletion strains, locus YJL134W, strain LCB3, stronger effect = lower value 0.989 | S. cerevisiae deletion strains, locus YJL168C, strain set2, stronger effect = lower value 1 | S. cerevisiae deletion strains, locus YJL187C, strain SWE1 (second series), stronger effect = lower value 0.999 | S. cerevisiae deletion strains, locus YJR043C, strain POL32, stronger effect = lower value 1 | S. cerevisiae deletion strains, locus YJR066W, strain TOR1, stronger effect = lower value 0.96 | S. cerevisiae deletion strains, locus YJR075W, strain HOC1, stronger effect = lower value 0.998 and 1.01 | S. cerevisiae deletion strains, locus YKL009W, strain mrt4, stronger effect = lower value 0.99 | S. cerevisiae deletion strains, locus YKL068W, stronger effect = lower value 0.988 | S. cerevisiae deletion strains, locus YKL085W, strain MDH1 (second series), stronger effect = lower value 0.998 | S. cerevisiae deletion strains, locus YKL085W, strain MDH1, stronger effect = lower value 0.998 | S. cerevisiae deletion strains, locus YKL190W, strain CNB1, stronger effect = lower value 1.01 | S. cerevisiae deletion strains, locus YKR001C, strain vps1, stronger effect = lower value 1 | S. cerevisiae deletion strains, locus YLR039C, strain RIC1, stronger effect = lower value 1 | S. cerevisiae deletion strains, locus YLR058C, strain SHM2, stronger effect = lower value 0.987 | S. cerevisiae deletion strains, locus YLR102C, strain apc9, stronger effect = lower value 0.987 | S. cerevisiae deletion strains, locus YLR113W, strain HOG1, stronger effect = lower value 1.1 | S. cerevisiae deletion strains, locus YLR262C, strain YPT6, stronger effect = lower value 0.97 | S. cerevisiae deletion strains, locus YLR268W, strain sec22, stronger effect = lower value 0.99 | S. cerevisiae deletion strains, locus YLR330W, strain CHS5, stronger effect = lower value 0.99 | S. cerevisiae deletion strains, locus YLR342W, strain FKS1 (second series), stronger effect = lower value 0.976 | S. cerevisiae deletion strains, locus YLR371W, strain rom2, stronger effect = lower value 0.988 | S. cerevisiae deletion strains, locus YLR418C, strain cdc73, stronger effect = lower value 0.946 | S. cerevisiae deletion strains, locus YML016C, strain PPZ1, stronger effect = lower value 0.99 | S. cerevisiae deletion strains, locus YML032C, strain rad52, stronger effect = lower value 1 | S. cerevisiae deletion strains, locus YML124C, strain tub3, stronger effect = lower value 0.995 | S. cerevisiae deletion strains, locus YMR078C, strain ctf18, stronger effect = lower value 0.983 | S. cerevisiae deletion strains, locus YMR223W, strain ubp8, stronger effect = lower value 0.964 | S. cerevisiae deletion strains, locus YMR263W, strain SAP30, stronger effect = lower value 1.01 and 0.998 | S. cerevisiae deletion strains, locus YMR307W, strain GAS1, stronger effect = lower value 0.96 and 1.01 | S. cerevisiae deletion strains, locus YNL067W, strain RPL9B, stronger effect = lower value 1.01 | S. cerevisiae deletion strains, locus YNL128W, strain TEP1, stronger effect = lower value 0.992 and 1.01 | S. cerevisiae deletion strains, locus YNL153C, strain GIM3, stronger effect = lower value 1.03 and 1.01 | S. cerevisiae deletion strains, locus YNL175C, strain NOP13, stronger effect = lower value 0.99 and 1.02 | S. cerevisiae deletion strains, locus YNL183C, strain NPR1, stronger effect = lower value 1.01 | S. cerevisiae deletion strains, locus YNL197C, strain WHI3, stronger effect = lower value 0.999 and 1.02 | S. cerevisiae deletion strains, locus YNL224C, strain SQS1, stronger effect = lower value 0.994 and 1.04 | S. cerevisiae deletion strains, locus YNL233W, strain BNI4, stronger effect = lower value 1.01 | S. cerevisiae deletion strains, locus YNL250W, strain rad50, stronger effect = lower value 0.957 | S. cerevisiae deletion strains, locus YNL271C, strain bni1, stronger effect = lower value 0.984 | S. cerevisiae deletion strains, locus YNL298W, strain CLA4, stronger effect = lower value 0.981 | S. cerevisiae deletion strains, locus YNL307C, strain MCK1, stronger effect = lower value 0.985 | S. cerevisiae deletion strains, locus YNL322C, strain KRE1, stronger effect = lower value 0.998 and 0.995 | S. cerevisiae deletion strains, locus YNR052C, strain pop2, stronger effect = lower value 0.987 | S. cerevisiae deletion strains, locus YOL006C, strain TOP1, stronger effect = lower value 1.06 | S. cerevisiae deletion strains, locus YOL012C, strain htz1 1.51 | S. cerevisiae deletion strains, locus YOL147C, strain pex11, stronger effect = lower value 0.99 | S. cerevisiae deletion strains, locus YOR061W, strain CKA2, stronger effect = lower value 0.995 | S. cerevisiae deletion strains, locus YOR069W, strain VPS5, stronger effect = lower value 0.987 | S. cerevisiae deletion strains, locus YOR083W, strain WHI5 (second series), stronger effect = lower value 0.968 and 0.999 | S. cerevisiae deletion strains, locus YOR136W, strain idh2, stronger effect = lower value 0.994 | S. cerevisiae deletion strains, locus YOR144C, strain elg1, stronger effect = lower value 0.993 | S. cerevisiae deletion strains, locus YOR184W, strain ser1, stronger effect = lower value 0.988 | S. cerevisiae deletion strains, locus YOR231W, strain MKK1, stronger effect = lower value 1.09 | S. cerevisiae deletion strains, locus YOR316C, strain cot1, stronger effect = lower value 0.988 | S. cerevisiae deletion strains, locus YPL055C, strain LGE1, stronger effect = lower value 1.04 | S. cerevisiae deletion strains, locus YPL256C, strain CLN2, stronger effect = lower value 1.05 | S. cerevisiae deletion strains, locus YPR119W, strain clb2, stronger effect = lower value 0.997 | S. cerevisiae deletion strains, locus YPR141C, strain kar3, stronger effect = lower value 0.98 | S. cerevisiae deletion strains, locus YPR163C, strain tif3, stronger effect = lower value 1.01 | S. cerevisiae deletion strains, locus YPR167C, strain met16, stronger effect = lower value 0.983 | S. cerevisiae deletion strains, strain wtn01, stronger effect = lower value 0.982 | S. cerevisiae strains, strain wild type, stronger effect = lower value 0.995
